Consider 55 compounds from PubChem BioAssay AID602125 (The Scripps Research Institute Molecular Screening Center, 2011).

Molecules are shown by their SMILES. Hit rate of the full screen: of about 1,300 compounds, about 110 (8.5%) were called active. Only a sample is shown. Values without a mark were called inactive. Cut-off read from the data, not from the text of the source: active = inhibition above about 6.5%; inactive = the rest.

The nature of the experiment: GFP fluorescence inhibitors and quenchers, artefact control for Rin1-Abl interaction inhibitor project, biochemical (AID 602125).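 Note: ABL1-eGFP fusion protein alone without its partner RIN1-SBP; 0% = protein with vehicle and 100% = wells lacking protein.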 The following applies: inhibitors/quenchers counterscreen, at 6.75 µM, stronger effect = higher value. Background: A counterscreen serves to expose hits that act by an unwanted route or on another target.
On to `CC(=O)NC(c1cccs1)c1cc(Br)c2cccnc2c1O` (stereo not given), for which the inhibition (commonly the relative decrease from the control value, in per cent) is 4.24%.
As to `Cc1ccccc1CN1C[C@@H]2C[C@@H](c3ccc4nsnc4c3)N3CCC[C@@]23C1=O`, the inhibition is 0.34%.
In the case of `O=C(Nc1ccc(S(=O)(=O)Nc2ncccn2)cc1)c1cncc(Br)c1`, the inhibition was 0.85%.
The figure for `COc1ccc(CNC(=O)c2cc(C(=O)C3CC3)c[nH]2)cc1` is 0%; for `C=C1c2c(Cl)ccc(O)c2C(O)=C2C(=O)[C@]3(O)C(O)=C(C(N)=O)C(=O)[C@@H](N(C)C)[C@@H]3[C@@H](O)C12` (stereo not given in full) it is 14.2% (active).
The figure for `CCOc1ccc(S(=O)(=O)N2CCCCC2)cc1NC(=O)CN1CCCC1c1cccs1` (stereo not given) is -2.43%; for `Cc1ccc(-n2c(SCC(=O)NCc3ccc4c(c3)OCO4)nnc2-c2cccnc2)c(C)c1` it is 0.57%.
Take `NC1=CC(=O)C(=O)c2cccnc21`: the inhibition is 8.89% (active).
The figure for `C=CCn1c2ccccc2c2nnc(SCc3[nH]c(=O)[nH]c3C(=O)CCCCC(=O)OCC)nc21` is 0.3%.
Then `Cc1ccccc1C(=O)N1CCC(C(=O)Nc2ccc(S(=O)(=O)N(C)C(C)C)cc2)CC1`, with 0.2%; and `NS(=O)(=O)c1ccc(CCNC(=O)Nc2ccc(Cl)cc2)cc1`, with 2.08%.
For `Cc1c(CC(=O)N2CCN(C(=O)C3COc4ccccc4O3)CC2)c(=O)oc2c(O)c(O)ccc12` (stereo not given), the inhibition was 21.4% (active).
Take `CC(=O)Nc1ccc(CN2CCC(Oc3ccc(C(=O)N4CCCC4)cc3)CC2)cc1`: the inhibition is -0.82%.
As to `O=C(CNCc1ccco1)Nc1cc(S(=O)(=O)N2CCOCC2)ccc1N1CCCC1`, the inhibition was 2.49%.
`Cc1cccc(N(C)C(=O)CN2C(=O)COc3ccc(S(=O)(=O)N4CCCCCC4)cc32)c1`: the inhibition is -2.16%.
For `CN(C)c1ccc(N/C=C/C(=O)C(F)(F)F)cc1`, the inhibition is 0.06%.
For `CN(CC(=O)Nc1ccc(F)cc1)CC(=O)Nc1ccc(Cl)c(S(=O)(=O)N2CCOCC2)c1`, the inhibition was -1.92%.
The figure for `Cc1cc2ccccc2n1CCNC(=O)COc1ccc2ccccc2c1` is 0.81%; for `CSc1ncnc2c1ncn2CC(=O)C1CCC2C3CCC4=CC(=O)CCC4(C)C3CCC12C` (stereo not given) it is 0.43%; for `Cc1ccc(C(NC(=O)C2CCN(CCOc3ccc(Cl)cc3Cl)CC2)c2ccccn2)cc1` (stereo not given) it is -1.38%.
Take `Oc1cccc2cc(-c3ccncc3)cnc12`: the inhibition is 11.6% (active).
As for `CC(C)CNS(=O)(=O)c1ccc(C(=O)Nc2ccc3c(c2)OCO3)cc1`, the inhibition is -1.46%.
With `OC[C@@H]1CN(Cc2ccc(Cl)cc2)C[C@H](n2cnc3c(NCc4ccncc4)ncnc32)O1`, the inhibition is 0.89%.
For the compound `Cc1cc(NC(=O)CSCC(=O)NC(C)c2ccccc2)no1` (stereo not given), the inhibition is 0.79%.
The figure for `COCCNC(=O)Nc1ccc2nc(-c3ccco3)c(-c3ccco3)nc2c1` is 15.8% (active).
Take `O=C(COc1ccc(S(=O)(=O)NCCc2ccccc2)cc1)N1CCCC1`: the inhibition was -1.34%.
Then `C=CCn1cc(C(=O)NCc2ccc(Cl)cc2)c(=O)c2cc(S(=O)(=O)N(CC)CC)ccc21`, with -0.53%; and `CC(OC(=O)c1ccccc1NCCO)C(=O)Nc1ccnn1C(C)C` (stereo not given), with 0.13%.
On to `O=c1cc(CO)oc(CN2CCC(Cc3ccccc3)CC2)c1O`, for which the inhibition is 0.68%.
As for `CC(CCO)Nc1nc2c([nH]1)c(=O)n(C)c(=O)n2C` (stereo not given), the inhibition was -2.15%.
For the compound `C#CCOCCOCCOCCNc1nc(N2CCN(C(=O)C(Cc3ccc(O)cc3)n3cc(C(N)CC(C)C)nn3)CC2)nc(N2CCN(C(=O)C(Cc3ccc(O)cc3)n3cc(C(N)C(C)CC)nn3)CC2)n1` (stereo not given), the inhibition was -1.04%.
Then `CN(Cc1c(F)cccc1Cl)C(=O)CNC(=O)c1ccc2c(c1)OCO2`, with 0%.
`Nc1nc2n(n1)C(c1ccco1)CC(c1ccc(Cl)c(Cl)c1)N2` (stereo not given): the inhibition was -3.07%.
For `CCOC(=O)CN(C(=O)COc1nc(C)cc(C)c1C#N)c1ccc(Cl)cc1`, the inhibition was -1.77%.
For the compound `CCCn1c(N)c(C(=O)CSc2nnc(-c3cccnc3)n2-c2ccc(C)cc2C)c(=O)[nH]c1=O`, the inhibition was -2.86%.
Regarding `O=c1c2c(nc3n1CCCCC3)sc1c(O)cccc12`, the inhibition is 0.41%.
Regarding `O=c1ccc2c(-c3ccccc3S(=O)(=O)O)c3ccc(O)c(O)c3oc-2c1O`, the inhibition is 60.6% (active).
Consider `CCOc1ccc(-n2c(SCC(=O)NC3CCS(=O)(=O)C3)nnc2-c2cccnc2)cc1` (stereo not given), for which the inhibition is -0.86%.
On to `C[C@@H]1CN([C@H](C)CO)S(=O)(=O)c2ccc(C#C[C@@H](C)O)cc2O[C@@H]1CN(C)Cc1ccc(-c2ccccc2)cc1`, for which the inhibition was -1.52%.
For `O=C(NNc1c2ccccc2nc2ccccc12)c1cc2ccccc2cc1O`, the inhibition was 2.7%.
Turning to `O=C(c1cn(-c2ccccc2)nc1-c1cc2ccccc2oc1=O)N1CCOCC1`, the inhibition was -1.57%.
Regarding `Oc1c(CN2CCN(c3ccc(F)cc3)CC2)cc(Cl)c2cccnc12`, the inhibition is 1.29%.
Regarding `CCOC(=O)N1CCN(C(=O)C2CCN(c3ncnc4c3sc3cccc(F)c34)CC2)CC1`, the inhibition was 1.39%.
Turning to `Nc1cc(=O)c2[nH]cnc2[nH]1`, the inhibition was 0.27%.
For the compound `COc1cc(C(=S)N2CCOCC2)ccc1O`, the inhibition is -0.21%.
For `CCOc1ccc(CNC(=O)C2CCCN(c3nnc(C)c4c(C)n(-c5ccccc5)nc34)C2)cc1` (stereo not given), the inhibition was -0.63%.
As to `CCOC(=O)N1CCC(c2cc(=O)n(-c3ccccc3)[nH]2)CC1`, the inhibition is -3.53%.
On to `CCc1ccc(CN(C)C(C)C(=O)Nc2ccc(S(=O)(=O)N3CCCC3)cc2)cc1` (stereo not given), for which the inhibition was -0.29%.
As to `CCc1cc2c(N3CCN(c4nnc(CC)s4)CC3)ncnc2s1`, the inhibition is -3.38%.
As for `O=C(CC1SCCNC1=O)Nc1ccc(Cl)cc1` (stereo not given), the inhibition was 0.84%.
For `CN(C(=O)c1ccc(NC(=O)Cc2cccc(NC(=O)C3CCN(C(=O)c4ccccc4)CC3)c2)cc1)C1CC1`, the inhibition was -0.72%.
`COC(=O)c1ccc(COC(=O)C2CCN(S(=O)(=O)c3c(Cl)cccc3Cl)CC2)o1`: the inhibition is 1.86%.
With `Cc1nn(-c2ncc(C(F)(F)F)cc2Cl)c(=O)n1-c1ccccc1`, the inhibition is -0.58%.
As for `CCOC(=O)N1CCN(C(=O)C2CCCN(c3ncnc4c3sc3cccc(F)c34)C2)CC1` (stereo not given), the inhibition is 0.85%.
Consider `O=C(Nc1ccc(OC(F)(F)F)cc1)c1ccc2c(c1)no[n+]2[O-]`, for which the inhibition is 0.62%.
